Reference: ChEMBL document CHEMBL4513216, “Probing the Open Global Health Chemical Diversity Library for Multistage-Active Starting Points for Next-Generation Antimalarials” (ACS Infect Dis, 2020)
The campaign covered roughly 65,000 compounds. About 2,100 (3.2%) showed an effect of 50% or more. The median lay at about -52%. What follows is part of a selection rich in strong results, with near analogues and random picks from the rest.

These compounds were tested on Plasmodium falciparum (assay: Screen against P. falciparum Asexual Blood Stage (ABS), at 5uM). Details: tested at 5 uM.
Assay type: functional, Dd2

| Compound | INHIBITION [%] |
| --- | --- |
| O=C(NCCO)NCC(c1ccccc1)N1CCc2sccc2C1 (stereo unspecified) | -6.62 |
| CC1c2ccsc2CCN1Cc1cc2c(cc1O)OCO2 (stereo unspecified) | 27.2 |
| c1csc(-c2noc(CNCCn3cccn3)n2)c1 | -114 |
| CCc1cnc(CN(C(C)=O)C2CCN(Cc3nccn3C)C2)o1 (stereo unspecified) | 51.5 |
| CC(C)C(=O)N1CCC2(CCN2CC2CC2)C1 (stereo unspecified) | -74.5 |
| O=S(=O)(C1CC1)N1CC[C@]2(C[C@@H](Oc3ncccc3F)CO2)C1 | -24.1 |
| c1cnnc(N2CCCC2CNCCc2cccs2)c1 (stereo unspecified) | 40 |
| OC(CNCCn1cccn1)c1cccc(Br)c1 (stereo unspecified) | 64.3 |
| CC(C)NC(=O)N1CCc2onc(C(=O)NCCN(C)C)c2C1 | -13.1 |
| Cc1nc(N2CCCC2)nc2c1CN(C(=O)N(C)C)CC2 | -67.8 |
| CN1CCCC1c1cc2cccnc2n1Cc1ccc(F)cc1 (stereo unspecified) | 69.9 |
| Cc1cc(C)cc(OCCN(C)C2CCOC2=O)c1 (stereo unspecified) | -68.2 |
| Cn1c(=O)c2c(n3ncnc13)NC(=O)CC2c1ccc(F)cc1 (stereo unspecified) | -53.6 |
| C[C@@H]1CN(CCC(=O)N(C)Cc2ccccc2)C[C@@]1(O)C1CCC1 | 20.7 |
| Cc1cnn(C2CCCN(C(=O)c3cccc4c3OCO4)C2)c1 (stereo unspecified) | -116 |
| Cc1nc(CNC(=O)Nc2cc(F)ccc2N2CCN(C)CC2)no1 | -28.8 |
| COCCN(C(=O)c1ccccn1)c1nc2c(s1)CCc1c-2cnn1C | 6.99 |
| CCc1ccc2nc(C)cc(C(=O)N[C@@H]3CCCNC3)c2c1 | 64.5 |
| Cc1ccc(N2CC3(COCCN(Cc4ccccn4)C3)OCC2=O)s1 (stereo unspecified) | -89.9 |
| COc1ccc(-c2nc(CCNC(=O)NC3CCC(O)CC3)co2)cc1 (stereo unspecified) | -13.7 |
| COc1c(CNC2CCc3cc(Cl)ccc32)c(C)nn1C (stereo unspecified) | 21.4 |
| Cn1ccnc1CN1CCC2(CC1)CN(Cc1cccnc1)C(=O)CO2 | -38.8 |

| Compound | INHIBITION [%] |
| --- | --- |
| CN(C)CC(=O)N1C[C@@H]2CC[C@H](Oc3ccccc3Cl)[C@@H]2C1 | 63.7 |
| Cc1cccc(CN2CCC3(CCCN(Cc4cnn(C)c4)C3)C2)n1 (stereo unspecified) | -21.5 |
| O=C1C[C@@H]2CC[C@H](CN1)N2C(=O)Cc1ccsc1 | -114 |
| Cc1ccc(NC2CCN(C(=O)c3sccc3C3CC3)CC2)nn1 | -28.9 |
| O=C1NCCCC[C@@H]1NC(=O)C1(N2CCCCC2)Cc2ccccc2C1 | -107 |
| COc1ccc(CNC2CCN(c3ccccc3)C2)cc1O (stereo unspecified) | 40.9 |
| CC(C)(C(=O)NCC1CCN(Cc2cccnc2)C1)c1ccccc1 (stereo unspecified) | 53.2 |
| CC1(C(=O)N2CCOCC2)CN(C2CCCCC2)CCO1 (stereo unspecified) | -82.9 |
| COc1ccc(-c2cc(N)ccn2)c(OC)c1OC | -9.16 |
| CCO[C@H]1C[C@@H](O)C12CCN(C1Cc3ccccc3C1)CC2 | -26.8 |
| Cn1ccnc1CN1CCC2(CC1)COCCN(c1ncccn1)C2 | -9.16 |
| O=C(c1cc(Cl)c[nH]1)N1CCCC(c2cc(C(F)(F)F)[nH]n2)C1 (stereo unspecified) | 20.5 |
| O=C(c1ccoc1)N1CC[C@@H]2O[C@@H](COCc3ccccn3)CC[C@@H]21 | -109 |
| CC(=O)N(Cc1ncc(C(C)C)o1)C1CCN(CCn2cccn2)C1 (stereo unspecified) | -150 |
| CN(Cc1ccccc1)CC1CC2(CO1)CN(Cc1nccs1)C2 (stereo unspecified) | 6.81 |
| COC(=O)c1cc(C(=O)N2CCC(C)CC2)n(-c2ccccc2)n1 | 43.3 |
| Cc1cc(-c2cnc(N3CCCC(C)C3)nc2C(C)C)on1 (stereo unspecified) | -127 |
| c1ccc(-c2cnn3cc(CN4CCC5(CCO5)CC4)cnc23)cc1 | -302 |
| CC(C)(C)c1nc(CN2CCCN(Cc3cccs3)CC2)no1 | 30.6 |
| CCN1C[C@@H]2[C@@H](OC)CCN(S(=O)(=O)c3ccccc3)[C@@H]2C1 | 33.8 |
| CCCN(CCC)c1ncc(S(=O)(=O)c2ccccc2)c(N)n1 | -9.26 |
| CNC(=O)CNC1CC2(CCN(c3ncccn3)CC2)c2ccccc21 (stereo unspecified) | -84.5 |

| Compound | INHIBITION [%] |
| --- | --- |
| O=C(C1CCS(=O)(=O)CC1)N1C[C@@H]2CC[C@H]1CN(Cc1ccccc1)C2 | -51.3 |
| CO[C@H]1CCN(C(=O)Cc2ccccn2)[C@H]1Cc1ccncc1 | -128 |
| Cc1ccc(C(C)NC(=O)N2CCCN(CC(F)F)CC2)s1 (stereo unspecified) | -73.5 |
| COc1ccc(OCC2CCCN(Cc3ccncc3)C2)cc1 (stereo unspecified) | 4.05 |
| CCN(CC)CCn1cnc(-c2ccccc2)c1-c1cnc(C)s1 | 54.2 |
| CC(=O)N1CC[C@H](c2nc3cc(F)ccc3o2)C1 | -105 |
| Cc1cccc(C(C)C)c1NC(=O)CN(C)C(C)c1nccs1 (stereo unspecified) | 10.7 |
| O=C1CC[C@H]2[C@H](CCN2c2ncccn2)N1c1ccccc1 | -72.8 |
| CC(NC(=O)NCCCN(C)S(C)(=O)=O)c1ccc(Cl)cc1 (stereo unspecified) | -42.6 |
| Oc1cc(CCC2CCCCN2)cc(-c2ccncc2)c1 (stereo unspecified) | 67.5 |
| CN(C)C(CNS(=O)(=O)c1ccc(F)cc1F)c1cccn1C (stereo unspecified) | 31.8 |
| CN(C)CC(=O)N1CCCCC1c1nc(N)ncc1-c1ccccc1 (stereo unspecified) | 50.9 |
| c1cncc(OC2CCN(CCn3cc4ccccc4n3)CC2)c1 | -47.4 |
| COc1ccccc1OC1CN(C(=O)C(c2ccc(F)cc2)N(C)C)C1 (stereo unspecified) | 3.3 |
| CCn1ncc(-c2cc(C(F)(F)F)nc(N3CCC(N)CC3)n2)c1C | 65.2 |
| Cc1nn(C)c2cnn(Cc3ccc(C(=O)NC4CC4)cc3)c12 | -60.4 |
| Cc1cc2ccccc2n1CCC(=O)N1CCC2(CC1)CNC(=O)C2 | -33.5 |
| CCN1CCCC(O)(CNCc2ccccc2F)C1 (stereo unspecified) | 40.6 |
| CCC[C@H]1CN(S(=O)(=O)c2ccccc2)C[C@@H]1N | 16.5 |
| CCc1ccc(S(=O)(=O)N2Cc3c(CN(C)C)nn(C)c3C2)cc1 | 63.9 |
| CC1(C)[C@@H]2CC=C(CN3CCCn4nc(C(=O)O)cc4C3)[C@H]1C2 | -37.3 |
| CN1CCN(c2cc(Sc3cccs3)nc(N)n2)CC1CCO (stereo unspecified) | -77.1 |

| Compound | INHIBITION [%] |
| --- | --- |
| CC(C)c1nccc(CN2CCC(O)(CN3CCCCC3)C2)n1 (stereo unspecified) | 32.8 |
| Cc1cccc(CN2CCOCC3(CCN(C4CCOCC4)C3)C2)n1 (stereo unspecified) | 42.5 |
| CCc1cnc(N2CCc3cc(C(=O)NC)c(N(C)C)nc3CC2)nc1 | -12.1 |
| Cc1ccc(C(=O)N2CC[C@@H]3[C@H]2CCC(=O)N3CCN(C)C)cn1 | -2.53 |
| CC(=O)c1c(C)nn(CC(=O)Nc2ccc(Br)cc2)c1C | 66.7 |
| Cc1cc(C)n(C2CN(CC(O)c3ccc(F)cc3)C2)n1 (stereo unspecified) | 62.8 |
| CN(Cc1ccc(F)cc1)C(=O)c1ccoc1CN1CCNC(=O)C1 | -169 |
| Cc1ccc2nc(C)cc(NCCNS(=O)(=O)c3cn(C)nc3C)c2c1 | 47.8 |
| COc1cccc(CNCc2ccnc(N3CCOCC3)c2)c1OC | -35.6 |
| O=C1CCCC2=Nc3nonc3NC(c3cc(Cl)ccc3F)C12 (stereo unspecified) | -54 |
| CN(C)C(=O)c1cn2cc(-c3ccccc3Cl)n(CC3CC3)c(=O)c2n1 | 37.8 |
| O=C(Cc1ccccc1)C1CCCN(Cc2cncn2C2CCCC2)C1 (stereo unspecified) | 57.8 |
| Cc1cnn(CCCOc2ccc3c(c2)OCO3)c1 | -30.8 |
| CCN1CCn2c(C)cnc2C12CCN(C(=O)N(C)C)CC2 | 53 |
| COc1cccc(CC(=O)N2CCCC2c2nc(C)c(C)c(O)n2)c1 (stereo unspecified) | -102 |
| CN(C)[C@H]1CCCCN(Cc2ccccc2Cn2cccn2)C1 | 51 |
| NCC1CCCCN1C(=O)Cc1ccc(F)c(F)c1 (stereo unspecified) | 9.77 |
| Cc1ccc(CN2CCC3(CCC3NS(=O)(=O)c3ccccc3)CC2)o1 (stereo unspecified) | 62.4 |
| CCn1cc(NC(=O)CCc2ccc3c(c2)OCCCO3)cn1 | -127 |
| O=C(CCn1cccn1)NCCOc1ncc(Cl)cc1Cl | 18.7 |
| CN(C[C@@H]1CCC[C@@H]2CN(c3ncccn3)C[C@@H]21)C1CC1 | 17.5 |
| Cc1ncc(CN(C)Cc2nc3cc(Cl)ccc3n2C)s1 | -54.3 |

| Compound | INHIBITION [%] |
| --- | --- |
| CCn1cc(CN2CCCC(c3[nH]ncc3-c3ccc(C)cc3)C2)cn1 (stereo unspecified) | 60.9 |
| CN(C(=O)Nc1ccncc1)C1CCN(c2ccc(Cl)cc2)CC1 | -10.2 |
| Cc1noc(C)c1CN1Cc2cnn(C)c2C(COCC2CC2)C1 (stereo unspecified) | -81.3 |
| CCc1[nH]c2c(CNC(=O)[C@@H]3CCCN3C)cc(C)cc2c1C | 60.4 |
| COc1ccc(C2=Nn3c(CCN)nnc3-c3ccccc3C2)cc1 | 32.1 |
| O=C(NC1CC1)[C@H]1C[C@H]2OCC[C@H]2N(CC2CC2)C1 | -28.3 |
| C=Cn1cc(CN2CCC(c3ncc(Cl)cc3S(C)(=O)=O)CC2)c(C)n1 | 14.8 |
| COc1ccc(NC(=O)c2cnc(N3CCN(C)CC3)nc2C)cc1 | -103 |
| Fc1cccc(-n2cc(CN3CCCCC3CCn3ccnc3)cn2)c1 (stereo unspecified) | 68.9 |
| COc1ccccc1CN1CC[C@H]2[C@@H](C1)[C@H](c1ccsc1)CN2C(C)=O | 29.5 |
| CC(C)c1cnc(CN(C)C2CCN(CCc3cnn(C)c3)C2)o1 (stereo unspecified) | -112 |
| CN(C)c1ncc(I)c(C2CCCN2C)n1 (stereo unspecified) | 20.7 |
| Cc1ccc(NC2CCN(C(=O)COCC3CC3)CC2)nn1 | -61.2 |
| COc1ccc(C2=Nn3c(CN)nnc3-c3ccccc3C2)cc1 | 64.8 |
| c1nc(NCc2cc3n(n2)CCN(C2CCCCC2)C3)c2nc[nH]c2n1 | -10.3 |
| CC(C)(C)OC(=O)NC(C)(C(N)=O)c1cccc(Cl)c1 (stereo unspecified) | -135 |
| CCc1c(C)nc2cc(C3CCN(Cc4ccc(F)cc4)C3)nn2c1O (stereo unspecified) | 14.3 |
| COCCN(C)C[C@H]1C[C@H](CO)CN(C(=O)c2ccc(=O)n(C)c2)C1 | -100 |
